# Assays:
# [1] = target: Glycogen synthase kinase-3 beta (Homo sapiens) (UniProt P49841); details: at 1 µM;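 also: reported values are mean percent inhibition of GSK3B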
# [2] = target: Homeodomain-interacting protein kinase 1 (Homo sapiens) (UniProt Q86Z02); details: at 0.1 µM
# [3] = target: Homeodomain-interacting protein kinase 1 (Homo sapiens) (UniProt Q86Z02); details: at 1 µM
# [4] = target: T1, Homeodomain-interacting protein kinase 4 (Homo sapiens) (UniProt Q8NE63); details: at 0.1 µM
# T1 sequence (whole entry): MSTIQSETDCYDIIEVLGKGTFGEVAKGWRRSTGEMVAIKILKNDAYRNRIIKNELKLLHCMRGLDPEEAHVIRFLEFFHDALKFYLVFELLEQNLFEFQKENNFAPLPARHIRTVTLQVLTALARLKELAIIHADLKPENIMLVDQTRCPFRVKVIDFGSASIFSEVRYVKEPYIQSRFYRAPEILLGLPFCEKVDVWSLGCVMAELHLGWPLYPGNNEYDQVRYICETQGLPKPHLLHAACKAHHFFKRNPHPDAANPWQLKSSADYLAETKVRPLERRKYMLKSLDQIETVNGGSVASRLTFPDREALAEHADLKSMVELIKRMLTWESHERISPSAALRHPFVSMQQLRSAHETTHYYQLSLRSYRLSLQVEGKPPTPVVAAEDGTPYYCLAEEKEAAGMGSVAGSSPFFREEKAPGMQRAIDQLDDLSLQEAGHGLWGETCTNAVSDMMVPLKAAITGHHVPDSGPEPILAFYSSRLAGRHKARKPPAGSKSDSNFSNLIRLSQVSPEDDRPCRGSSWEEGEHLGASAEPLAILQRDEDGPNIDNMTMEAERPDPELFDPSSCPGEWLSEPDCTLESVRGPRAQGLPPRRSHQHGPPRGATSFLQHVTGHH
# [5] = target: T1, Homeodomain-interacting protein kinase 4 (Homo sapiens); details: at 1 µM
# [6] = target: Mitogen-activated protein kinase 9 (Homo sapiens) (UniProt P45984); details: at 0.1 µM
# [7] = target: Mitogen-activated protein kinase 9 (Homo sapiens) (UniProt P45984); details: at 1 µM
# [8] = target: Mitogen-activated protein kinase 1 (Homo sapiens) (UniProt P28482); details: at 0.1 µM
# [9] = target: Mitogen-activated protein kinase 1 (Homo sapiens) (UniProt P28482); details: at 1 µM
# [10] = target: Mitogen-activated protein kinase 3 (Homo sapiens) (UniProt P27361); details: at 0.1 µM;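 also: each value is a mean inhibition figure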
# Mitogen-activated protein kinase 3 (Homo sapiens), sequence (P27361 whole entry): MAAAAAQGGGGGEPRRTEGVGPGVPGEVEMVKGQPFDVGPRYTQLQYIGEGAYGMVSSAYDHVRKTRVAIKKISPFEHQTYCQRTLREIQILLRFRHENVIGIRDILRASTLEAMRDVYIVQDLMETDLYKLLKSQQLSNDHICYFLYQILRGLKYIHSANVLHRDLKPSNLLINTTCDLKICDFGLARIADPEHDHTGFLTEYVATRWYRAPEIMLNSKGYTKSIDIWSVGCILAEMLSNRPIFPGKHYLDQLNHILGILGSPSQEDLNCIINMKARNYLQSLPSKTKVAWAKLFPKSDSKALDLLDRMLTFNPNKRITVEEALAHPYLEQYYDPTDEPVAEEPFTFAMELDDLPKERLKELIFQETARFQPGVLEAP
# Glycogen synthase kinase-3 beta (Homo sapiens), sequence (P49841 whole entry, looked up): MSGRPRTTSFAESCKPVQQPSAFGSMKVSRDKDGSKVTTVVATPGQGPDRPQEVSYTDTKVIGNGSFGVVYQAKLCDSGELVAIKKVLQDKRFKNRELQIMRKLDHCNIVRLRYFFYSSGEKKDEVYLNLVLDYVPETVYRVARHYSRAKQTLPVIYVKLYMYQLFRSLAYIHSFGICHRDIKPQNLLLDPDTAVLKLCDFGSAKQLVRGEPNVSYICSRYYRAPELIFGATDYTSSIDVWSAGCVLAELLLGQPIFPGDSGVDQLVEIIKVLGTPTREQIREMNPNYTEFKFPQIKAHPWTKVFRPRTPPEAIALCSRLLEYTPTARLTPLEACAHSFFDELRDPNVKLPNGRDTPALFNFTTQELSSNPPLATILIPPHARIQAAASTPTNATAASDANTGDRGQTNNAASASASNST
# Mitogen-activated protein kinase 1 (Homo sapiens), sequence (P28482 whole entry): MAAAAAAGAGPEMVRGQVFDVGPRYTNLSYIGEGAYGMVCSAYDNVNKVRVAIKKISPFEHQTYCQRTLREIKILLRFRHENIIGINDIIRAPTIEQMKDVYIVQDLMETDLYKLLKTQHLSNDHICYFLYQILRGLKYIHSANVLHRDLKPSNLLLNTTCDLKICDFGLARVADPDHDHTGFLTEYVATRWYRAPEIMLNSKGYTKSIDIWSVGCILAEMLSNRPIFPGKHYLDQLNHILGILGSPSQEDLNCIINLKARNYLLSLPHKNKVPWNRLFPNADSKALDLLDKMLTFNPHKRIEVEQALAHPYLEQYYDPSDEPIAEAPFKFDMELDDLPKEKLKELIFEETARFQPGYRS
# Mitogen-activated protein kinase 9 (Homo sapiens), sequence (P45984 whole entry, looked up): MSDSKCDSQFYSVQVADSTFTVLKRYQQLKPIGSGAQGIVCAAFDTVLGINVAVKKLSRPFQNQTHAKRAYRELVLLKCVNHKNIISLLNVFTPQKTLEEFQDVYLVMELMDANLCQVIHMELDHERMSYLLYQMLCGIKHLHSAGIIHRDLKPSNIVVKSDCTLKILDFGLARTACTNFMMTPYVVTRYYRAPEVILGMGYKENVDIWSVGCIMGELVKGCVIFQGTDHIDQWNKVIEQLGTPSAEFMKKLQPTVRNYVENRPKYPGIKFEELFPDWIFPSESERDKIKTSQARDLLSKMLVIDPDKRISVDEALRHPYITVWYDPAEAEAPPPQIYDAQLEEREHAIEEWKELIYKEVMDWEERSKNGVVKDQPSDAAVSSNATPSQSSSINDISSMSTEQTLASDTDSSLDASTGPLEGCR
# Homeodomain-interacting protein kinase 1 (Homo sapiens), sequence (Q86Z02 whole entry, looked up): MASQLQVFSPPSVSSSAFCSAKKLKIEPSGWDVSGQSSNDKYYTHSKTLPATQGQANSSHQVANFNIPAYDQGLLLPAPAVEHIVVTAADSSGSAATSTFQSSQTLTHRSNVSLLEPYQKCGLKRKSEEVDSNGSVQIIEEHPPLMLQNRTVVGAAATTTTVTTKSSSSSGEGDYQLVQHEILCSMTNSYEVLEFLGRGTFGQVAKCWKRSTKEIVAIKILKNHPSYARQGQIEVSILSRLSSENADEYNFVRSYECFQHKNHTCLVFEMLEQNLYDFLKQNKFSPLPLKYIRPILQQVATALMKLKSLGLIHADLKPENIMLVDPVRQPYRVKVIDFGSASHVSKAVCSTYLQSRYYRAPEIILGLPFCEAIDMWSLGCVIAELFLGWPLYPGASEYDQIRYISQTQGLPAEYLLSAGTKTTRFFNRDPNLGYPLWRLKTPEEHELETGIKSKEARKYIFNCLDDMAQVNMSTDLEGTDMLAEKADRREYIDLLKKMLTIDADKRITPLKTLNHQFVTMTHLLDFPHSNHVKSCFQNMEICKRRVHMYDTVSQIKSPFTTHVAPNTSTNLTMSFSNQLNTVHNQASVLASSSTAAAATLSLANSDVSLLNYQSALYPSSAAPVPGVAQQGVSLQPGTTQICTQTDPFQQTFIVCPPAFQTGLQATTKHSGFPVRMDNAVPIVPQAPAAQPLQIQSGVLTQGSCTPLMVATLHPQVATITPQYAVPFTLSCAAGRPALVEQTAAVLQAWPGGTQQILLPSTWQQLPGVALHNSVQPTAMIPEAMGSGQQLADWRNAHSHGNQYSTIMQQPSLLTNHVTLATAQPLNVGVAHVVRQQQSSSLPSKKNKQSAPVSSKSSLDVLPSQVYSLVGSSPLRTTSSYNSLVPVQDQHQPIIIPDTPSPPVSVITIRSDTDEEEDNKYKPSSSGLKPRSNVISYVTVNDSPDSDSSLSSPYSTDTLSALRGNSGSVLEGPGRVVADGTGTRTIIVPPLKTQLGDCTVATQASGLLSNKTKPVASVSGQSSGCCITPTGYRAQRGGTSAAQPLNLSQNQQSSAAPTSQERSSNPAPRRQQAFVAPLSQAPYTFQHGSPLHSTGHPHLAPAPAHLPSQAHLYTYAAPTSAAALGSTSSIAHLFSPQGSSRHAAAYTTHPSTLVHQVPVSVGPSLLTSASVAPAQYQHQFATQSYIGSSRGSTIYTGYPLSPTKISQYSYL
SMILES,inhibition [1] [%],inhibition [2] [%],inhibition [3] [%],inhibition [4] [%],inhibition [5] [%],inhibition [6] [%],inhibition [7] [%],inhibition [8] [%],inhibition [9] [%],inhibition [10] [%]
CCCN(CCS(C)(=O)=O)Cc1ccc(-c2ccc3ncnc(Nc4ccc(OCc5cccc(F)c5)c(Cl)c4)c3c2)o1,10.2,6.46,11.6,3.01,9.25,2.74,4.94,1.68,3.24,1.75
Fc1ccc(-c2cc(-c3c[nH]nc3-c3ccccn3)ccn2)cc1,2.88,1.57,0.95,1.68,4.16,3.65,11.3,6.73,5.51,6.42
COc1ccc(-c2cc3c(N)ncnc3o2)cc1,8,0,5.4,2.36,16.5,-0.62,-0.18,1,0.69,-1.53
CNC(=O)c1cccc(C#Cc2cncnc2Nc2ccc(OCc3cccc(F)c3)c(Cl)c2)c1,6.56,1.69,4.07,1.01,4.65,-2.46,1.25,1.53,0.6,2.46
COC(=O)Nc1nc2ccc(Oc3ccc(NC(=O)Nc4cccc(Cl)c4)cc3)cc2[nH]1,4.55,-1.97,-0.94,2.35,14.8,1.98,5.76,1.02,1.55,-0.95
CCN(CC)S(=O)(=O)c1ccc(OC)c(Nc2ncc(-c3ccccc3)o2)c1,3.89,1.49,10.2,2.17,17.8,2.31,1.02,-1.7,-0.08,1.68
N#Cc1c(NC(=O)CN2CCOCC2)sc2c1CCCC2,7.42,6.67,10.1,7.62,6.09,4.4,9.83,4.06,4.79,3.09
CCCN1CCC(c2ccc(Nc3nc(Nc4cc(F)ccc4C(N)=O)c4cc[nH]c4n3)c(OC)c2)CC1,9.55,49.2,81.5,59.6,84.6,68,83.8,9.4,30.2,4.94
c1cc(-c2cnn3nc(N4CCOCC4)ccc23)nc(NC2CC2)n1,18.2,3.36,29,4.39,20.6,5.03,26.1,1.45,7.25,4.13
